A short description of this experiment: aptamer fluorescence quenchers on streptavidin beads – biochemical, flow cytometry, cherry pick 2, artefact control for GRK2 aptamer inhibitor project, dose response (AID 504819). To be noted: FAM-RNA aptamer fluorescence quenching, active compounds read high.

This is one part of the list. A number with no mark means an inactive call.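 Rule for the calls: active = compounds quenching the bead-bound labeled aptamer, with fluorescence dropping by more than 37 kMESF over the dose range; inactive = the rest.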

For the molecule `O=C(CCS(=O)(=O)c1ccc(Br)cc1)NCCc1ccc(Cl)cc1`, the change in fluorescence (kMESF span) is 2.5 kMESF.
Take `COc1ccc(Cl)cc1NC(=O)CCS(=O)(=O)c1ccc(Br)cc1`: the change in fluorescence (kMESF span) is 1.4 kMESF.

For the origin of these results see PubChem BioAssay AID504819 (NMMLSC, 2011).
